# ELG1 DNA repair: blocks ELG1-dependent DNA repair in HEK293T cells | 330,000 tested, 2.3% active | Potency, µM (titrated, usually from 46.1 µM), inactives show at the top dose activity change, negative = inhibition, actives largely listed as inhibitors | HEK293T ELG1-luciferase reporter, luminescence, 16 h; DNA damage induced by 5-fluorouridine | AID 504467; further: on the % scale 0 is the no-effect control and ±100 the full control effect; nearly all actives have a fitted effect of over 55% in size
#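 Cells (2,000 per well) received 5-fluorouridine plus test compound or DMSO and were incubated 16 hr at 37 °C, 5% CO2. Luciferase activity was read by luminescence 30 min after ONE-Glo addition; signal suppression marked inhibition of damage-induced ELG1 function.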
# ELG1 genotoxic: induces genotoxicity in HEK293T cells with luciferase-tagged ELG1. 330,000 tested, 1.3% active. Potency, µM (top dose mostly 46 µM), without a hit: at the top dose activity change, positive = activation, hits mostly activators. AID 504466. HEK293T ELG1-luciferase reporter, luminescence, 16 h; further: % of control where 0% means no effect; nearly all actives have a fitted effect of over 60% in size
#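 Cells (2,000/well) expressing the ELG1-luciferase fusion are dosed by pin tool and kept 16 hr at 37 °C, 5% CO2. Signal comes from ONE-Glo luciferase reagent after 30 min at room temperature.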
# FLuc modulator: inhibits or activates purified firefly luciferase, miR-21 counter-screen; P08659; purified FLuc, Km substrates, luminescence inhibition; Potency, µM (titrated, usually from 57.5 µM), without a hit: top-dose activity change, negative = inhibition, actives largely listed as inhibitors; 360,000 tested, 6.9% active; AID 588342;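 further: plate controls were vehicle for no effect and reference inhibitor for full effect; nearly all actives have a fitted effect of over 55% in size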
# Target sequence (P08659 whole entry, looked up): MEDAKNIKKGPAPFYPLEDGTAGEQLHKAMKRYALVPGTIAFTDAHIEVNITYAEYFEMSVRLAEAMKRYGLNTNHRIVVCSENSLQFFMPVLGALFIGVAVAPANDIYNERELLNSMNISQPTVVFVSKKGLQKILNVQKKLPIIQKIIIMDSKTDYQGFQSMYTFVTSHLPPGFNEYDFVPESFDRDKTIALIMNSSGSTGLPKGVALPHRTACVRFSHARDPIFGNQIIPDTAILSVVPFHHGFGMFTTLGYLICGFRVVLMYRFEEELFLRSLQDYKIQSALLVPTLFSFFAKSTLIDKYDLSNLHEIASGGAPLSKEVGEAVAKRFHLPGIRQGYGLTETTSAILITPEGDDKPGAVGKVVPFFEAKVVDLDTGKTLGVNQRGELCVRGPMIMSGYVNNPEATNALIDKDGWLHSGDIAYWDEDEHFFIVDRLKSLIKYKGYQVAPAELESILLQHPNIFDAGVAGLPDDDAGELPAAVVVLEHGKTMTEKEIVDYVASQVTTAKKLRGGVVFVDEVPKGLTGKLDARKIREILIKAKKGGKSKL
#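 Purified P. pyralis luciferase (10nM final) with 10uM D-luciferin and 10uM ATP (Km levels) in 50mM Tris acetate pH 7.5, 10mM Mg acetate, 0.01% Tween-20, 0.05% BSA; qHTS 6-point titration, ~60 µM downward; luminescence read.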
# NPC1 promoter act: NPC1 promoter activation; 320,000 tested, 2.4% active; Huh7 NPC1 promoter luciferase reporter, 24 h; Potency, µM (series often up to 9.22 µM), inactives show at the top dose activation, hits mostly activators; further: % of control where 0% means no effect; nearly all actives have a fitted effect of over 60% in size
#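 In 1536-well qHTS, Huh7 cells harboring an NPC1 promoter–luciferase construct received compound for 24 h; activation was quantified by luminescence following luciferase reagent addition.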
# Rab9 prom act: Rab9 promoter activation; 320,000 tested, 2.8% active; AID 485297; Potency, µM (top dose mostly 9.22 µM), for the others: top-dose activation, negative = inhibition, actives largely listed as activators; Huh7 Rab9 promoter-luciferase reporter, luminescence, 24 h; further: % of control where 0% means no effect; nearly all actives have a fitted effect of over 60% in size
#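 Steps: seed 1500 Huh7 Rab9-luc cells per well, rest 2 h at 37 °C; add compound in DMSO; incubate 24 h; add luciferase reagent, 10 min ambient; read luminescence.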
# SMN2 splice up: increases expression of the SMN2 splice variant; 210,000 tested, 2.8% active; Potency, µM (top dose mostly 46.1 µM), inactives show top-dose activity change, positive = activation, actives largely listed as activators; HEK293 SMN2-luciferase splicing reporter, luminescence, 30-36 h; further: % of control where 0% means no effect; nearly all actives have a fitted effect of over 55% in size
#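 qHTS luciferase splicing reporter: luminescence rises when SMN2 exon 7 is included in transfected HEK293 cells. Compound exposure lasted 30-36 h at 37C, with 4.5 mM final sodium butyrate as control, followed by a ONE-Glo read.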
# An asterisk follows results filed as active; u = inconclusive; x = no result shown; [ ] = another dose, or the depositor's remark. The list is not random: actives were taken first. Their share in the collection is about 9.2%. The call rests on the fitted dose curve; in most records, active means well fitted curve in the direction sought with a large enough effect; inconclusive means small, poorly fitted or top-dose-only effect, or another doubt; inactive means no such curve, though single readings can be large; an effect the other way counts as inactive or inconclusive. Potency means the concentration at half of the fitted maximal effect.
SMILES,ELG1 DNA repair,ELG1 genotoxic,FLuc modulator,NPC1 promoter act,Rab9 prom act,SMN2 splice up
CNC(=S)Nc1cccc(-c2cnc3ccccc3n2)c1,u,u,16.9µM*,u,u,x
CCCCNC(=O)Nc1nc2ccc(CC)cc2s1,u,u,6.75µM*,u,u,u
O=C(O)c1ccc(N/N=C/C(Br)=C/c2ccccc2)cc1,u,u,0.477µM*,0.355µM*,0.316µM*,x
CC(C)OC(=O)n1c(=S)oc2ccccc21,u,10.5%,-7.7%,11.5%,-0.1%,-29.2%
COc1cc2c(cc1NC(=O)C(C)Sc1nc3ccccc3n1C)oc1ccccc12 (stereo not given),4.0%,-0.1%,0.7%,1.9%,-0.9%,-26.7%
O=C(CCCSc1ccccc1)Nc1ccc(Cl)c(S(=O)(=O)N2CCOCC2)c1,u,-4.6%,2.3%,-6.7%,-10.4%,x
CCc1ccccc1NC(=O)CSc1nc2c(oc3ccccc32)c(=O)n1C,x,x,1.2%,x,x,-8.7%
COc1ccc(OCC(=O)NNC(=O)Cn2c(=O)cnc3ccccc32)cc1,25.1%,6.5%,-2.7%,-1.9%,0.2%,x
Cc1ccc2nc(-c3ccccc3)c(NC(=O)c3ccco3)n2c1,15.1%,-0.3%,-13.3%,-1.7%,-1.0%,-12.3%
COc1ccc(Nc2ncc3c(n2)CCN(Cc2sccc2C)C3)c(OC)c1,x,x,-16.7%,x,x,x
CCOC(=O)N1CCN(C(=O)Cn2nc(C)n3nc(-c4ccc(CC)cc4)cc3c2=O)CC1,1.3%,14.1%,4.78µM*,5.6%,5.8%,x
CSc1nc2sc3c(c2c(=S)[nH]1)CC(C)(C)OC3,-9.1%,-1.9%,19µM*,2.5%,17.3%,x
CC(C)Oc1ccc(CNC(=O)c2ccc3c(c2)nc2n3CCOC2)cc1,x,x,-1.4%,x,x,x
CC(C)c1ccc2oc3nc(N)c(C(=O)O)cc3c(=O)c2c1,x,x,0.426µM*,0.316µM*,0.501µM*,x
Cc1cc(-c2nnc(-c3cccc(C(F)(F)F)c3)o2)no1,u,15.2%,16.9µM*,u,u,x
Cc1ccc(NC2=NCC(=O)N2Cc2cccs2)cc1C,u,13.5%,-3.7%,1.5%,13.1%,u
c1ccc(SCc2nc(-c3ccccn3)no2)cc1,u,18.4µM*,16.9µM*,3.55µM*,u,11.2µM*
CCC(=O)N1CCN(c2ccc(NC(=O)c3ccc(Br)o3)cc2)CC1,u,15.4%,-12.8%,7.6%,1.3%,12.7%
Cc1ccccc1OCC(=O)OCC(=O)c1ccc(OC(=O)c2ccccc2)cc1,2.6%,0.9%,-0.4%,-0.6%,-1.9%,-5.7%
O=C(/C=C/c1cccs1)c1ccc(NC(=O)c2cccc(Br)c2)cc1,u,2.4%,-13.1%,19.5%,18.3%,u
Cc1ccc(NC(=O)C2CCCN(c3ncnc4c3nc3n4CCCCC3)C2)nc1 (stereo not given),3.26µM*,-7.9%,0.3%,-0.4%,-5.0%,x
COC(=O)CSc1nc2cc(OC)ccc2cc1C#N,u,1.46µM*,9.53µM*,1.41µM*,1.41µM*,x
Nc1nnc(SCC(=O)Nc2nnc(-c3ccccc3)o2)s1,-4.8%,0.4%,u,0.9%,-1.7%,x
CN(CCC1CCOCC1)C(=O)C1CCC(=O)N(CCc2ccccc2)C1 (stereo not given),17.8%,2.0%,2.1%,-0.5%,-0.3%,x
Cc1ccc(NC(=O)c2ccc(Nc3c([N+](=O)[O-])cc([N+](=O)[O-])cc3[N+](=O)[O-])cc2)cc1,7.31µM*,-18.3%,u,1.4%,-2.1%,-15.5%
SMILES,ELG1 DNA repair,ELG1 genotoxic,FLuc modulator,NPC1 promoter act,Rab9 prom act,SMN2 splice up
Cc1ccc(Cn2nnc3c(=O)[nH]c(C4CCCN(S(=O)(=O)c5ccccc5)C4)nc32)cc1 (stereo not given),3.8%,20.6µM*,-1.4%,13.1%,24.5%,-18.4%
CC1(OC(=O)C2CCCC2)C(=O)C=C2C=C(c3ccsc3)N(C(CO)CO)C=C2C1=O (stereo not given),u,0.1%,-2.3%,-4.1%,-0.4%,-0.1%[9.22 µM]
COc1cccc(/C=N/n2c(=O)[nH]c3ccccc32)c1OC,u,15.1%,9.53µM*,19.2%,29.0%,u
O=C1C(=O)N(c2ccccn2)C(c2cccc([N+](=O)[O-])c2)/C1=C(/O)c1ccc(Br)cc1 (stereo not given),-2.6%,0.1%,3.2%,-1.1%,5.1%,x
COc1ccccc1CN1CC(C(=O)NCc2cnn(C)c2)CCC1=O (stereo not given),20.3%,0.3%,3.0%,-3.3%,3.2%,x
COc1ccc(/C=C/C(=O)Nc2ccccc2C(=O)NCC(c2ccc(OC)cc2)N(C)C)cc1 (stereo not given),u,6.4%,10.7µM*,17.4%,20.6%,x
COc1ccc(-n2c(SCC(=O)Nc3cc(C)on3)nc3c([nH]c4ccccc43)c2=O)cc1OC,u,-1.4%,-3.2%,2.9%,-1.1%,x
O=C(O)/C=C/c1ccccc1[N+](=O)[O-],-16.0%,-2.1%,3.1%,-3.8%,1.7%,x
O=C(O/N=C1/CCCc2occc21)c1ccc(Cl)cc1Cl,-3.8%,3.4%,5.36µM*,-3.3%,-3.8%,x
CC(NC(=O)CSc1n[nH]c(N)n1)c1ccccc1 (stereo not given),6.8%,4.1%,4.5%,-0.9%,-2.3%,x
O=C(O)COn1c(-c2ccc(Cl)cc2)nc2ccc(Cl)cc21,u,u,9.53µM*,2.3%,7.1%,16.0%
CCc1cc(C(=O)O)c(NC(=O)/C=C/c2ccc(OC)cc2)s1,u,u,12µM*,2.51µM*,2.82µM*,x
NS(=O)(=O)c1ccc(Nc2nc(-c3ccc4ccccc4c3)cs2)cc1,-19.1%,-0.8%,-11.5%,-5.5%,4.8%,-46.6%
COc1ccc(CNC(=O)Cc2c(C)c3cc4c(C)coc4c(C)c3oc2=O)cc1OC,x,x,2.0%,x,x,-3.1%
COc1ccc(-c2nnc(Nc3nc4c(OC)cccc4s3)o2)c(OC)c1,-8.3%,2.4%,9.53µM*,0.2%,2.3%,-9.8%
COc1ccc(/C=C2\C(=O)NC(=S)N2C(=O)c2ccc(F)cc2)cc1,6.0%,-1.0%,12µM*,-1.1%,-2.5%,-20.7%

# Screening results as filed in PubChem BioAssay.
